TDP1 cell noCPT: qHTS for Inhibitors of human tyrosyl-DNA phosphodiesterase 1 (TDP1): qHTS in cells in absence of CPT; Potency, µM (doses to about 46.2 µM), for the others: top-dose activity change, negative = growth inhibition, actives largely listed as inhibitors; AID 686978, 2013; DT40 Tdp1-/- hTDP1 cells, no CPT, ATP luminescence, 48 h; 420,000 compounds, 15% hits; note: potency is the fitted concentration of half-maximal effect; % is set by controls: 0 for no effect and ±100 for the full control effect; nearly all actives have a fitted effect of over 55% in size
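Readout: luminescence from CellTiter-Glo after 30 min in the dark at RT. Cells: DT40 Tdp1-/- with stable hTDP1, 400/well. Exposure: compounds alone, ≥48 hr, 37 °C.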
ClpP mod: qHTS Assay for Activators of ClpP. ATP-dependent Clp protease proteolytic subunit (Bacillus subtilis (strain 168)), P80244. purified B. subtilis ClpP, FRET peptide cleavage, 20 min. Potency, µM (series often up to 57.5 µM), without a hit: at the highest dose activity change, negative = active. 340,000 compounds, 1.9% hits; active = well fitted falling curve with a large enough effect; inconclusive = small, poorly fitted or top-dose-only effect; inactive = no such curve, though single readings can be large or run the other way; note: potency is the fitted concentration of half-maximal effect; the source files actives as falling curves though it sought activators and does not explain the sign; nearly all actives have a fitted effect of over 65% in size
Target sequence (P80244 whole entry, looked up): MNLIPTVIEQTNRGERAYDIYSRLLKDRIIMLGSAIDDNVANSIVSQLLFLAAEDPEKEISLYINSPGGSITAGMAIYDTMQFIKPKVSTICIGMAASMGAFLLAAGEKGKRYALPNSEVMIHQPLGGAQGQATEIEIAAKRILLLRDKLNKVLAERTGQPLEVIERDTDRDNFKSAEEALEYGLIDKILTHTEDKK
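Purified B. subtilis ClpP, 10 microg/mL final in Tris/HCl pH8 with KCl, BSA, glycerol and Tween-20, cleaved an Abz/nitrotyrosine-quenched decapeptide. Fluorescence (ex 320, em 430) was read at 0 and 20 min at room temperature. Delta was normalized to 5.8 microM ADEP and DMSO/no-enzyme controls.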
DT40 TDP1 CPT: growth inhibition of DT40 Tdp1-/-;hTDP1 cells with camptothecin (screen for TDP1 inhibitors); chicken DT40 Tdp1-/-;hTDP1 cells + 20 nM CPT, ATP luminescence, 48 h; AID 686979; Potency, µM (series often up to 46.2 µM), inactives show at the top dose activity change, negative = growth inhibition, actives largely listed as inhibitors; 420,000 compounds, 12% hits; note: potency is the fitted concentration of half-maximal effect; % is set by controls: 0 for no effect and ±100 for the full control effect; nearly all actives have a fitted effect of over 55% in size
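Cell growth measured by CellTiter-Glo luminescence after a minimum 48 h, 37 C compound exposure with 20 nM CPT in Tdp1-knockout DT40 cells stably expressing hTDP1, seeded 400/well; qHTS titration format.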
DRD3 antagonist: D3 dopamine receptor (human) antagonism | P35462 | D3R cells, DiscoveRx beta-arrestin luminescence, antagonist mode; active compounds read low | max response, negative = inhibition, % | 360,000 compounds, 2.5% hits; in the data active = max response below about -50%; inconclusive = no clear call, values can overlap the other calls; note: % is set by controls: 0 for no effect and ±100 for the full control effect
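Cells expressing the human receptor were seeded at 1500 cells/well, incubated overnight at 37 degrees C in 5% CO2, then exposed to library compounds with dopamine controls for 90 minutes at 37 degrees C before luminescent detection.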
DRD3 agonist: agonists of human D3 dopamine receptor. D3R DiscoveRx beta-arrestin cells, luminescence, 90 min. 410,000 compounds, 0.58% hits. max activation, %. P35462; in the data active = max activation above about 30%; note: 0% is about no effect
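Agonist-mode cell screen: cells plated at 1500/well and incubated overnight at 37 °C, then exposed to library compounds for 90 min at 37 °C. Detection reagent was added for 30–60 min at room temperature, and luminescence was read.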
IL1B secr inh: blocks inflammasome-driven IL-1 beta release. 360,000 compounds, 4.7% hits. activity change, % at 57.5 µM. THP-1 LPS/ATP IL-1B secretion, AlphaLISA, 16 h; active compounds read low; in the data active = activity change below about -50%; inconclusive = mostly about -30% to -49%; note: % is set by controls: 0 for no effect and ±100 for the full control effect
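THP-1 cells pretreated 1 hr with compounds (up to 57.5 uM final), then stimulated with LPS (250 ng/mL final) plus ATP (1.25 mM final); secreted IL-1B measured by AlphaLISA after 16 hr, decreased signal indicating inhibition.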
An asterisk follows results filed as active; ? = inconclusive; / = no result given; [ ] = another dose, or the depositor's remark. In the library only some 21% were active in any assay of this set; here they are far more common. Unless noted, calls come from the whole dose curve; as a rule, active = well fitted inhibition curve with a large enough effect; inconclusive = small, poorly fitted or top-dose-only effect; inactive = flat fitted curve, though single readings scatter.

SMILES	TDP1 cell noCPT	ClpP mod	DT40 TDP1 CPT	DRD3 antagonist	DRD3 agonist	IL1B secr inh
CCN(CC)S(=O)(=O)c1ccc(NC(=O)c2cnccn2)cc1	-26%	-1%	-18%	-1	4	-3
Cc1cccn2c(=O)c(C(=O)NCCCN3CCCCC3C)c(O)nc12 (stereo not drawn)	9%	4%	6%	-10	3	-19
O=C(CS)Nc1ccccc1	?	/	?	/	-6	/
CCNC(=O)CC1C(=O)N(c2ccc(F)cc2)C(=O)N1Cc1ccc(OC)c(OC)c1 (stereo not drawn)	?	-9%	-10%	/	7	/
O=C(CSc1ccc(F)cc1)Nc1ccc(N2CCOCC2)c(Cl)c1	?	-1%	-29%	-1	-12	0
CCOC(=O)C1CCCN(Cc2ccc(O)c(OC)c2)C1 (stereo not drawn)	-2%	0%	-10%	?	-10	5
CSc1nc(Sc2ccccc2Cl)c2ccccc2n1	?	32µM*	?	-22	-13	47
COc1cc(NC(=O)c2c(F)c(F)c(F)c(F)c2F)c(OC)cc1Cl	?	1%	-28%	26	-1	-101*
CCCC(=O)NC(=S)Nc1ccc(NC(=O)c2cccs2)cc1	-18%	0%	-7%	13	1	-10
Cc1csc(=O)n1CC(=O)OCC(=O)NNC(=O)c1ccc(Cl)cc1	7%	-1%	20%	-3	6	1
CCc1noc(C)c1C(=O)N1CCCSC1=Nc1ccccc1Cl	?	/	-24%	-26	4	22
COc1ccc(-c2ccc(C(=O)Nc3ccccc3)c3occc23)c(C)c1	?	?	21µM*	13	2	1
Clc1ccccc1OCCCCN1CCCCC1	3%	-3%	0%	-95*	-25	-8
CC(O)[C@H]1CN=C(N)N1CCCCC1CCCCC1 (stereo partly drawn)	8.2µM*	0%	9.2µM*	10	-44	?
COc1ccc(C2=NCCn3nc4cc([N+](=O)[O-])ccc4c32)cc1	-8%	-5%	-20%	-21	-3	7
CN(C)CCCN(C(=O)COc1ccc(Cl)cc1)c1nc2cc3c(cc2s1)OCCO3	?	-5%	-28%	-4	-9	-94*
CCN1C(C(=O)c2ccccc2)=C(OC(=O)COc2ccccc2)c2ccccc2S1(=O)=O	16µM*	2%	?	/	-12	/
O=S(=O)(Nc1ccc(O)c2ccccc12)c1cccs1	4.6µM*	0%	2.1µM*	-5	-11	-99*
COCc1c(C(=O)N2CCN(c3ncccn3)CC2)oc2ccccc12	?	-8%	15µM*	12	2	10
CCN(CC)CCNc1ccnc2cc(Cl)ccc12	-22%	32µM*	-21%	-80*	-30	-56*
CN(C)CCCn1c(SCC(=O)N2c3ccccc3Sc3ccccc32)nc2ccccc2c1=O	23µM*	-5%	?	-4	-1	-102*
O=C(Nc1cccc([N+](=O)[O-])c1)C12CC3CC(C1)CC(n1cnc([N+](=O)[O-])n1)(C3)C2	?	-11%	26µM*	7	3	-21
c1csc(CNc2nc(CN3CCCC(c4nc5ccccc5o4)C3)nc3ccccc23)c1 (stereo not drawn)	?	/	11%[9.04 µM]	/	/	/
COc1cc(F)ccc1-c1csc(C(C)(NC(C)=O)c2ccccc2)n1 (stereo not drawn)	5.2µM*	-1%	12µM*	-12	1	-6
